Assay results as given in PubChem BioAssay (NCI).
Compounds without any hit were thinned out: in the full panel of roughly 79,000, 15% have a hit. Values without a mark were called inactive. Calls of active or inactive are those of the source. Rule as the data show it: active = growth inhibition above about 70%; inactive = the rest.

Tests used:
[1] = NCI Yeast Anticancer Drug Screen. Data for the rad50 strain (AID 155);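 also: 0% = growth of vehicle-only cultures of the same strain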; settings: S. cerevisiae rad50 strain growth inhibition, hits give high values
Procedure, shortened: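 Vehicle-treated cultures provide the reference for the growth inhibition reported for compound-exposed, repair-deficient yeast.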

[2] = NCI Yeast Anticancer Drug Screen. Data for the mec2-1 strain (AID 157); settings: S. cerevisiae mec2-1 strain, hits give high values
Procedure, shortened: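 Using mec2-1 yeast: add compound, measure growth, express inhibition versus vehicle-treated cultures.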

[3] = NCI Yeast Anticancer Drug Screen. Data for the sgs1 mgt1 strain (AID 161);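 also: 0% = growth of cultures given vehicle only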; settings: S. cerevisiae sgs1 mgt1 strain, hits give high values
Procedure, shortened: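 Yeast cells carrying a defined DNA-repair defect were exposed to test compounds. Growth inhibition was measured relative to vehicle-treated controls.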

[4] = NCI Yeast Anticancer Drug Screen. Data for the cln2 rad14 strain (AID 165);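 also: 0% = growth equal to vehicle treated cultures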; settings: S. cerevisiae cln2 rad14 strain, hits give high values
Procedure, shortened: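 Yeast strain cln2 rad14, bearing defects in cell cycle control and DNA repair, serves as the test system; values reflect growth inhibition compared with vehicle.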

[5] = NCI Yeast Anticancer Drug Screen. Data for the bub3 strain (AID 167); settings: S. cerevisiae bub3 mutant strain, hits give high values
Procedure, shortened: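 Mutant yeast screening strain plus compound; vehicle-treated cultures serve as the 0% inhibition reference.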

[6] = NCI Yeast Anticancer Drug Screen. Data for the mlh1 rad18 strain (AID 175); settings: S. cerevisiae mlh1 rad18 strain growth inhibition, hits give high values
Procedure, shortened: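 Steps: expose repair-defective yeast to compound; measure growth; express inhibition against vehicle-treated controls.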

[7] = at 5.0 µM (retest, dose inferred, filed as 0.5)
[8] = at 50.0 µM (retest, dose inferred, filed as 5.0)

SMILES	growth inhibition [1, 7] [%]	growth inhibition [1, 8] [%]	growth inhibition ([1]; at 50.0 µM)	growth inhibition [2, 7] [%]	growth inhibition [2, 8] [%]	growth inhibition ([2]; at 50.0 µM)	growth inhibition [3, 7] [%]	growth inhibition [3, 8] [%]	growth inhibition ([3]; at 50.0 µM)	growth inhibition [4, 7] [%]	growth inhibition [4, 8] [%]	growth inhibition ([4]; at 50.0 µM)	growth inhibition [5, 7] [%]	growth inhibition [5, 8]	growth inhibition ([5]; at 50.0 µM)	growth inhibition [6, 7] [%]	growth inhibition [6, 8]	growth inhibition ([6]; at 50.0 µM)
O=C(O)c1cc2ccc(Cl)cc2c2c1C(=O)c1cc(Cl)ccc1-2	12	50	90.3% (active)	0	33	57.5%	-2	35	82.5% (active)	-3	39	77.3% (active)	-2	33%	82% (active)	-4	46%	84.5% (active)
Cc1ccc(SCc2ccccc2Cl)nn1	-2	3	6.6%	-9	11	-2.15%	-8	17	-2.3%	3	20	31.1%	6	34%	15.4%	-1	19%	4.75%
CCOC(=O)N/N=C/c1ccc([N+](=O)[O-])o1	11	61	89.9% (active)	2	35	81.8% (active)	3	62	92.2% (active)	1	19	52%	17	77% (active)	82.1% (active)	17	78% (active)	94% (active)
CN1CCN(CCSC2Cc3cc(Cl)ccc3Sc3ccccc32)CC1 (configuration not stated)	29	29	93% (active)	5	5	91.8% (active)	19	19	92% (active)	1	1	91.6% (active)	16	16%	93.8% (active)	29	29%	92.5% (active)
CC(=O)Oc1c(Br)ccc2cc(C(Br)Br)c(C(=O)c3ccccc3)nc12	55	55	83.6% (active)	38	38	87.5% (active)	51	51	87.5% (active)	30	30	82.9% (active)	25	25%	83.9% (active)	53	53%	81.4% (active)
CCCCCCCCCCCCNCC#N	8	18	89.9% (active)	11	10	72.2% (active)	-2	17	85.1% (active)	0	15	48.4%	4	52%	83.5% (active)	5	29%	93% (active)
Oc1ccccc1C1C=C(c2ccccc2)NC(N2CCCCC2)=C1c1nc2ccccc2[nH]1 (configuration not stated)	-9	-11	18.1%	-9	-13	-5.15%	-9	-10	5.05%	-22	-14	40%	-13	6%	29.4%	2	-2%	9.4%
CCOc1ccc(Nc2nc(C)c(C(=O)/C=C/c3ccc(Cl)cc3Cl)s2)cc1	25	25	71.1% (active)	-6	-6	31.9%	8	8	33%	6	6	48.4%	6	6%	55.5%	20	20%	17.6%
CC(=O)N(N)c1ccccc1	8	56	57.5%	0	42	32.2%	4	53	33.3%	4	51	57.7%	7	77% (active)	87.8% (active)	20	87% (active)	88.4% (active)
